Source: article PMC4336329 (PLoS ONE, 2015)
Hit rate of the full screen: of about 310,000 compounds, about 14,000 (4.5%) showed an effect of 50% or more. Effects have a minus sign here. For the sample, strong results were picked, then their nearest neighbours and some compounds at random.

What follows are molecules tested against human ether-à-go-go-related gene (hERG) potassium channel (human, UniProt Q12809) (assay: primary screen, population patch clamp on CHO cells stably expressing hERG; higher = less effect of the substance).
Sequence of human ether-à-go-go-related gene (hERG) potassium channel (Q12809 whole entry, looked up): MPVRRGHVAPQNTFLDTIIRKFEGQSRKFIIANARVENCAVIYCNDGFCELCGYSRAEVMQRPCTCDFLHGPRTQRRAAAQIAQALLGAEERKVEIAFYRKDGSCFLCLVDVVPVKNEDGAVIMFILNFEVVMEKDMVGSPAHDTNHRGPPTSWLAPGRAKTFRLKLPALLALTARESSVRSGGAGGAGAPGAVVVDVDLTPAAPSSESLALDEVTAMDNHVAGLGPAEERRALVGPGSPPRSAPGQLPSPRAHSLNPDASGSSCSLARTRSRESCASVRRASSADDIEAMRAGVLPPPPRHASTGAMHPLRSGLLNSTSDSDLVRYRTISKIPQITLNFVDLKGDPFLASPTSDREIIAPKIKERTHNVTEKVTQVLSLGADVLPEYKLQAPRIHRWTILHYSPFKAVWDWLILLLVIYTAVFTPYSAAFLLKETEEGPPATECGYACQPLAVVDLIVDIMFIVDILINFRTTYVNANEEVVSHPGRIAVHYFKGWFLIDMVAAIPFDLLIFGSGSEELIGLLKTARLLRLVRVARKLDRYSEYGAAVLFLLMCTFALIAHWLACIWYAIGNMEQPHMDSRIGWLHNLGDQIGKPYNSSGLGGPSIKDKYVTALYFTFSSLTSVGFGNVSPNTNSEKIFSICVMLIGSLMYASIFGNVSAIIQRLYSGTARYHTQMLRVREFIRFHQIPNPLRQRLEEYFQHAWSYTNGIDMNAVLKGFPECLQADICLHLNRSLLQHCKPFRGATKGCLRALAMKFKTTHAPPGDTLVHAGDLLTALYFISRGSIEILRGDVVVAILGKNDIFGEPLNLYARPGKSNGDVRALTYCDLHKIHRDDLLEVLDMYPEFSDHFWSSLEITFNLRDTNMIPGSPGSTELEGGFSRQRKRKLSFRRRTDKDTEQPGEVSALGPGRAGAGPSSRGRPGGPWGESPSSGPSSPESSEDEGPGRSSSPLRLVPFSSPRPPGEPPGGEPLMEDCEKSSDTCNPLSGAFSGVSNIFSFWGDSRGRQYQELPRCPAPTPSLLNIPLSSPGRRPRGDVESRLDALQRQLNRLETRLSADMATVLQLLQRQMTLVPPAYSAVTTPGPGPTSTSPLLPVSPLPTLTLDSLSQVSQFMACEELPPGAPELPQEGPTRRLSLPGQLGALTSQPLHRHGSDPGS
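Note: peak tail current of the secondary pulse compared with the same well before compound.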

**Q.** With `O=[N+]([O-])c1cccc(S(=O)(=O)NCc2ccncc2)c1` as the molecule, how does the “hERG current change (%, negative = inhibition) at 10uM” value read?
**A.** 19.4%

**Q.** With `O=C(C1=C(O)C(=O)N(CCN2CCOCC2)C1c1ccccc1)c1cccs1` (stereo not shown) as the molecule, how does the “hERG current change (%, negative = inhibition) at 10uM” value read?
**A.** -2.27%

**Q.** With `Cc1cc(=O)oc2cc(OC(C)C(=O)NC3CCCC3)ccc12` (stereo not shown) as the molecule, how does the “hERG current change (%, negative = inhibition) at 10uM” value read?
**A.** -33.4%

**Q.** Which “hERG current change (%, negative = inhibition) at 10uM” value does the source give for `COc1ccccc1N1CCN(Cc2ccc(C(=O)O)cc2)CC1` here?
**A.** 14.4%

**Q.** How did the “hERG current change (%, negative = inhibition) at 10uM” value turn out when `OC1CCN(Cc2cccc(Oc3ccccc3)c2)CC1` was run?
**A.** 6.4%

**Q.** `O=C1CCC(=O)N1c1ccc(-c2nc3ccccc3s2)cc1` was tested. Which “hERG current change (%, negative = inhibition) at 10uM” value did it give?
**A.** 16%

**Q.** How did the “hERG current change (%, negative = inhibition) at 10uM” value turn out when `CCN(Cc1ccccc1)C(=O)c1cccc(S(=O)(=O)N2CCN(c3ccccc3)CC2)c1` was run?
**A.** -15.8%

**Q.** For `CCc1nnc(NC(=O)CN2CCN(Cc3ccc(C)cc3)CC2)s1`, which “hERG current change (%, negative = inhibition) at 10uM” value is on record?
**A.** -57.6%

**Q.** With `CC(C)C(=O)NS(=O)(=O)c1ccc(N)cc1` as the molecule, how does the “hERG current change (%, negative = inhibition) at 10uM” value read?
**A.** 8.54%

**Q.** `CC(Oc1ccc2c(-c3ccccc3)cc(=O)oc2c1)C(=O)NCc1ccccn1` (stereo not shown) was tested. Which “hERG current change (%, negative = inhibition) at 10uM” value did it give?
**A.** -50.9%

**Q.** With `COc1ccc(-c2nc(CN3CCN(Cc4cccc(F)c4)CC3)c(C)o2)cc1` as the molecule, how does the “hERG current change (%, negative = inhibition) at 10uM” value read?
**A.** -46.6%

**Q.** For `O=[N+]([O-])c1ccc(-c2nc(NCC3CCCO3)c3ccccc3n2)cc1` (stereo not shown), which “hERG current change (%, negative = inhibition) at 10uM” value is on record?
**A.** 12.3%

**Q.** `Cc1cc(C)c(CN2CCC(N3CCC(C(=O)NCC4CCCO4)CC3)CC2)cc1C` (stereo not shown) was tested. Which “hERG current change (%, negative = inhibition) at 10uM” value did it give?
**A.** -24.4%

**Q.** How did the “hERG current change (%, negative = inhibition) at 10uM” value turn out when `O=C(O)C(Nc1nc(C(F)(F)F)nc2ccccc12)c1ccccc1` (stereo not shown) was run?
**A.** 26.2%

**Q.** Which “hERG current change (%, negative = inhibition) at 10uM” value does the source give for `CC(=O)c1cccc(NC(=O)CN2CCN(Cc3ccccc3)CC2)c1.Cl` here?
**A.** -10.9%

**Q.** For `Cn1c(CCC(=O)Nc2ccc(F)cc2)nc2cc(S(=O)(=O)N3CCOCC3)ccc21`, which “hERG current change (%, negative = inhibition) at 10uM” value is on record?
**A.** -17.7%

**Q.** How did the “hERG current change (%, negative = inhibition) at 10uM” value turn out when `COCC1CCN(C(=O)C2CCN(c3nc(-c4ccccc4)nc4c3CCC4)CC2)C1` (stereo not shown) was run?
**A.** -76.5%

**Q.** `O=C(C1CCCN(S(=O)(=O)c2cccs2)C1)N1CCN(C2CCCCC2)CC1` (stereo not shown) was tested. Which “hERG current change (%, negative = inhibition) at 10uM” value did it give?
**A.** -24.6%

**Q.** For `Cc1ccc(OCC(=O)NNC(=O)C2CCN(c3ncccn3)CC2)cc1`, which “hERG current change (%, negative = inhibition) at 10uM” value is on record?
**A.** -18.6%

**Q.** For `CCC(=O)NC(c1ccc(OC)cc1)c1c(O)ccc2ccccc12` (stereo not shown), which “hERG current change (%, negative = inhibition) at 10uM” value is on record?
**A.** 3.82%

**Q.** With `CC(CN(C)Cc1ccccc1)OC(=O)c1cccs1.Cl` (stereo not shown) as the molecule, how does the “hERG current change (%, negative = inhibition) at 10uM” value read?
**A.** -10.5%

**Q.** For `Cn1c(-c2ccc(Br)cc2)cnc1NCc1ccc(C#N)cc1.O=C(O)C(=O)O`, which “hERG current change (%, negative = inhibition) at 10uM” value is on record?
**A.** -76.6%

**Q.** With `O=C(NCCCn1ccnc1)c1cc(-c2ccc(Cl)cc2)nc2ccccc12` as the molecule, how does the “hERG current change (%, negative = inhibition) at 10uM” value read?
**A.** -68.8%

**Q.** For `O=C(CSc1nc2c(sc3ccccc32)c(=O)n1Cc1ccccc1)NCC1CCCO1` (stereo not shown), which “hERG current change (%, negative = inhibition) at 10uM” value is on record?
**A.** 16.8%

**Q.** How did the “hERG current change (%, negative = inhibition) at 10uM” value turn out when `Cc1cc(NC(=O)/C=C\C(=O)O)c([N+](=O)[O-])cc1C` was run?
**A.** 11.6%

**Q.** With `Cc1ccc(OCc2nnc(SCC(=O)N3CCc4ccccc43)n2C)cc1` as the molecule, how does the “hERG current change (%, negative = inhibition) at 10uM” value read?
**A.** 16.4%

**Q.** With `COc1ccc(C(=O)Nc2nnc(C)s2)cc1S(=O)(=O)N1CCOCC1` as the molecule, how does the “hERG current change (%, negative = inhibition) at 10uM” value read?
**A.** -14%

**Q.** Which “hERG current change (%, negative = inhibition) at 10uM” value does the source give for `O=C(C1CCN(c2nnc(-n3cccc3)s2)CC1)N1CCOCC1` here?
**A.** -13.9%

**Q.** `CCOc1ccc(C2C3=C(CC(C)(C)CC3=O)N(CC(=O)O)C3=C2C(=O)CC(C)(C)C3)cc1OCC` was tested. Which “hERG current change (%, negative = inhibition) at 10uM” value did it give?
**A.** 5.47%

**Q.** Which “hERG current change (%, negative = inhibition) at 10uM” value does the source give for `Cc1sc2nc(CN3CCN(c4ccc(O)cc4)CC3)[nH]c(=O)c2c1C` here?
**A.** 14.4%

**Q.** Which “hERG current change (%, negative = inhibition) at 10uM” value does the source give for `O=C(O)c1c(NC(=O)c2cccc3ccccc23)sc2c1CCC2` here?
**A.** 5.11%

**Q.** `CCc1[nH]c(=S)c(C#N)c2c1CCCC2` was tested. Which “hERG current change (%, negative = inhibition) at 10uM” value did it give?
**A.** 14.9%

**Q.** For `CCc1ccc(OCC(O)CN2CCN(c3ccc(OC)cc3)CC2)cc1.Cl` (stereo not shown), which “hERG current change (%, negative = inhibition) at 10uM” value is on record?
**A.** -49.3%

**Q.** `O=C(NCCN1CCCCC1)Nc1ccc(F)cc1` was tested. Which “hERG current change (%, negative = inhibition) at 10uM” value did it give?
**A.** -13.1%

**Q.** Which “hERG current change (%, negative = inhibition) at 10uM” value does the source give for `Cc1cc(NCc2ccccn2)n2nc(C)c(-c3ccc(Cl)cc3)c2n1` here?
**A.** 14.2%

**Q.** How did the “hERG current change (%, negative = inhibition) at 10uM” value turn out when `CC(NC(=O)C1=CC=CN2CCS(=O)(=O)N=C12)c1ccc(Cl)cc1Cl` (stereo not shown) was run?
**A.** -57.9%

**Q.** With `CCOc1ccc(C(=O)OCC(=O)NCCCc2ccccc2)cc1` as the molecule, how does the “hERG current change (%, negative = inhibition) at 10uM” value read?
**A.** 0.425%

**Q.** How did the “hERG current change (%, negative = inhibition) at 10uM” value turn out when `O=C(COc1ccc(F)cc1)N(Cc1ccco1)C1CCS(=O)(=O)C1` (stereo not shown) was run?
**A.** -28.4%

**Q.** `Cc1cc(NCCCN2CCOCC2)n2nc(C)c(-c3ccc(F)cc3)c2n1` was tested. Which “hERG current change (%, negative = inhibition) at 10uM” value did it give?
**A.** -31.1%

**Q.** `CC[C@H](C)C(N)c1cn([C@@H](CC(N)=O)C(=O)N2CCNCC2)nn1` (stereo partly shown) was tested. Which “hERG current change (%, negative = inhibition) at 10uM” value did it give?
**A.** -10.5%

**Q.** Which “hERG current change (%, negative = inhibition) at 10uM” value does the source give for `Cc1ccc(C)n1-c1ccc(-c2nnco2)cc1` here?
**A.** 8.42%

**Q.** How did the “hERG current change (%, negative = inhibition) at 10uM” value turn out when `CCCNC(=O)CS(=O)(=O)Cc1nc(-c2cccc(OC)c2)oc1C` was run?
**A.** -70%

**Q.** For `C/C(=N\NC(=O)CN(c1ccc(C)cc1)S(C)(=O)=O)c1cccs1`, which “hERG current change (%, negative = inhibition) at 10uM” value is on record?
**A.** -8.31%

**Q.** `CC(/C=N\NC(=O)CN1CCN(Cc2ccccc2)CC1)=C\c1ccco1` was tested. Which “hERG current change (%, negative = inhibition) at 10uM” value did it give?
**A.** -53.6%

**Q.** `O=C(CN(Cc1ccccc1)S(=O)(=O)c1ccc(Br)cc1)NCc1ccco1` was tested. Which “hERG current change (%, negative = inhibition) at 10uM” value did it give?
**A.** -51.6%

**Q.** How did the “hERG current change (%, negative = inhibition) at 10uM” value turn out when `Cc1ccc(OCc2nnc(NC(=O)c3ccco3)s2)cc1` was run?
**A.** 6.86%

**Q.** For `CC(CN1CCCC1)OC(=O)C(c1ccccc1)c1ccccc1.Cl` (stereo not shown), which “hERG current change (%, negative = inhibition) at 10uM” value is on record?
**A.** -42.2%

**Q.** Which “hERG current change (%, negative = inhibition) at 10uM” value does the source give for `Cc1ccc(SCCOCCN2CCc3ccccc3C2)cc1` here?
**A.** -60.5%

**Q.** How did the “hERG current change (%, negative = inhibition) at 10uM” value turn out when `CC(=O)c1ccc(S(=O)(=O)N(C)C(C)CCc2ccco2)cc1` (stereo not shown) was run?
**A.** -6.81%

**Q.** How did the “hERG current change (%, negative = inhibition) at 10uM” value turn out when `Cc1ccc(C(=O)N(Cc2nnc(-c3ccc(Cl)cc3)o2)C2CC2)o1` was run?
**A.** -32.6%

**Q.** For `O=C(CSc1ncccc1C(=O)O)c1ccccc1`, which “hERG current change (%, negative = inhibition) at 10uM” value is on record?
**A.** 6.47%

**Q.** For `O=C(OCC(=O)N1CCN(C(=O)c2ccco2)CC1)c1cc(-c2ccc(Cl)c(Cl)c2Cl)nc2ccccc12`, which “hERG current change (%, negative = inhibition) at 10uM” value is on record?
**A.** 2.88%

**Q.** With `CCCn1c(NC(=O)c2ccccc2Br)nc2ccccc21` as the molecule, how does the “hERG current change (%, negative = inhibition) at 10uM” value read?
**A.** 16.2%

**Q.** `CCOC(=O)C1C(=O)C=C(c2ccc(NS(C)(=O)=O)cc2)CC1c1ccco1` (stereo not shown) was tested. Which “hERG current change (%, negative = inhibition) at 10uM” value did it give?
**A.** -80.3%

**Q.** `CCN(CC(=O)Nc1ccc(OC)cc1)C(=O)COc1cccc2c1OC(C)(C)C2` was tested. Which “hERG current change (%, negative = inhibition) at 10uM” value did it give?
**A.** -14.1%
